Source: PubChem BioAssay AID2557 (NMMLSC, 2010)
The whole screen tested about 330,000 compounds, of which about 650 (0.2%) were called active. What follows is part of a selection rich in actives, with near analogues and random picks from the rest. Values without a mark were called inactive. No stated cut-off is given here; in the data, active means inhibition above about 50%; inactive means the rest.

molecular target: Integrin alpha-4 (Homo sapiens) (UniProt P13612); experiment: inhibition in human VLA-4 binding assay, primary screen, VLA-4 allosteric modulator project, MLPCN library, flow cytometry, VLA-4 expressing cells (AID 2557); conditions: ligand binding flow cytometry, hits give high values, about 7 µM as worked out from the volumes in the protocol
Sequence (P13612 whole entry, looked up): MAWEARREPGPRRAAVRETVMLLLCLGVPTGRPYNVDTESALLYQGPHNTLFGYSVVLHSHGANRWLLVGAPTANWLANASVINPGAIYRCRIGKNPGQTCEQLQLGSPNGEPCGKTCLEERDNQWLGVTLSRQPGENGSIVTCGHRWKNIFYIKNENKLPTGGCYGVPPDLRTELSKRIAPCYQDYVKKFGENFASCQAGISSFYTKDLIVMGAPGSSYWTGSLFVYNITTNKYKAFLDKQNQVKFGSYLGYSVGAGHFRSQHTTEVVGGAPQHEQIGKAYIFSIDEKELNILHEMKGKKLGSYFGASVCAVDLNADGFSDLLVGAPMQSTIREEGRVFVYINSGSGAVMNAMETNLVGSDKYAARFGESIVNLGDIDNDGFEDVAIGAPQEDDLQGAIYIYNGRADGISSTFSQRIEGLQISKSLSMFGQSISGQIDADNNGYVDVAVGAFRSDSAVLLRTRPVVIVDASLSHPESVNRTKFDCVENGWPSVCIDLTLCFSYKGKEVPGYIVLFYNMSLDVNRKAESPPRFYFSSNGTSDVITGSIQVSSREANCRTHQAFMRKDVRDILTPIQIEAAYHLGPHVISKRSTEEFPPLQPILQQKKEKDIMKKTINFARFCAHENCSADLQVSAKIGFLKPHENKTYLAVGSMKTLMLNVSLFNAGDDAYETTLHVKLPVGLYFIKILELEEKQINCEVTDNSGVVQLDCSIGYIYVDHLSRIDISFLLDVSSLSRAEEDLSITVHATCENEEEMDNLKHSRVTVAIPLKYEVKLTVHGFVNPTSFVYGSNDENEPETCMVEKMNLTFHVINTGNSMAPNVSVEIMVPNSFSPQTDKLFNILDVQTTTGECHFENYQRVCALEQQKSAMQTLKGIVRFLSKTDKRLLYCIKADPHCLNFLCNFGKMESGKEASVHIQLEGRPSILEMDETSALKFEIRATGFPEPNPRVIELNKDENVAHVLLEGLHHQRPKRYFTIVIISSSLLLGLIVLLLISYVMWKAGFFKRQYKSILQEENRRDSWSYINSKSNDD

| SMILES | inhibition |
| --- | --- |
| COc1ccc(NC(=O)NC2CC3CCCC(C2)N3Cc2ccccc2)cc1 (stereo not drawn) | 6.26% |
| COC(=O)N/N=C/c1c[n+]([O-])c2ccccc2[n+]1[O-] | 52.6% (active) |
| Cc1cc(C)nc(SCc2nnc(SCC(=O)OC3CCCCC3)o2)n1 | -6.47% |
| O=C(Cn1c(NCCO)nc2ccccc21)c1ccc(Cl)cc1Cl | 62.2% (active) |
| COCCCn1c(-c2cccs2)nc2nc3ccccc3nc21 | -3.42% |
| Cc1ccc(/C=C/C(=O)OCC(=O)NCc2ccc(Cl)cc2)o1 | 50.7% (active) |
| O=S(=O)(O)c1nc2ccccc2n1Cc1ccc(Cl)cc1Cl | 16.4% |
| COc1ccc(CCNC(=O)CCC(=O)NC2CCCCC2)cc1OC | 4.77% |
| Cc1cc(NC(=O)COC(=O)/C=C/c2ccc(C)o2)no1 | 4.12% |
| OCC1(CCOc2ccccc2)CCN(Cc2cn[nH]c2-c2ccccc2)CC1 | 0.87% |
| O=C(NCc1ccc2c(c1)OCO2)C12CC3CC(CC(C3)C1)C2 | 0.46% |
| O=C(COC(=O)c1ccc2ncsc2c1)Nc1ccc(Cl)cc1 | -15.8% |
| O=C(COc1ccc(Cl)cc1)Nc1ccc2c(c1)OCO2 | 14.3% |
| O=C(NC(=S)Nc1ccccc1C(=O)O)c1ccc(-c2ccc(Br)cc2)o1 | -8.29% |
| CN1CCN(C(=O)Cn2c(C(F)(F)F)nc3ccccc32)CC1 | 5.72% |
| CCOC(=O)NC(=O)CSc1nnc(SCCC(=O)O)s1 | -3.59% |
| COCCOC(=O)C1=C(C)NC(=O)NC1c1ccc(Cl)cc1 (stereo not drawn) | 0.04% |
| Cc1cc(C(=O)NNS(=O)(=O)c2ccccc2C(F)(F)F)nn1C(C)(C)C | 2.36% |
| N#C/C(=C/c1ccc(Cl)cc1)NC(=O)c1ccccc1 | -2.66% |
| CC/C(O)=C1\C(=O)CC(C)(C)CC1=NCCc1nc2ccccc2[nH]1 | 55.8% (active) |
| O=C(CSc1nnc(-c2ccco2)n1-c1ccccc1)NCCc1ccccc1 | 4.12% |
| FC(F)Oc1ccccc1NC(=S)Nc1cccc(Cl)c1Cl | 21.2% |
| CC1=C(C/C=C(\C)CCCC(C)CCCC(C)CCCC(C)C)C(=O)c2ccccc2C1=O (stereo not drawn) | -3.08% |
| COc1ccccc1N(C(=O)Cn1nnc2ccccc21)C(C(=O)NCc1ccco1)c1ccc(C)o1 (stereo not drawn) | 14% |

| SMILES | inhibition |
| --- | --- |
| COC(=O)N/N=C/c1cn(CCCOc2ccc(C)cc2)c2ccccc12 | 1.98% |
| Cc1cc(C(=O)OC(C)C(=O)Nc2cccc(S(=O)(=O)N3CCOCC3)c2)c(C)o1 (stereo not drawn) | 5.58% |
| Cc1ccc(NC(=O)OCc2cncs2)cc1 | 52.5% (active) |
| COc1cccc(N(C(=O)c2snc(C(N)=O)c2N)C(C(=O)NCC2CCCO2)c2c[nH]c3ccccc23)c1 (stereo not drawn) | -8.82% |
| Cc1cc(C)c(C#N)c(SCC(=O)NN2CC(=O)N(c3ccccc3F)CC2=O)n1 | 13.8% |
| CC(=O)N1CCOc2ccc(S(=O)(=O)N3CCC(C(=O)Nc4ccccc4F)CC3)cc21 | 47.6% |
| Cc1cc2cc3c(N)[nH]nc3nc2cc1C | 10.6% |
| COc1ccc(-c2cc(C(=O)N3CCN(Cc4ccc5c(c4)OCO5)CC3)on2)cc1OC | 4.54% |
| Cc1ccc(OCC(=O)NNC(=S)NCc2ccccc2)cc1 | -4.04% |
| CC1(C(=O)NCCc2c[nH]c3ccccc23)C=CC2(CCCCC2)N1C(=O)c1ccccc1 (stereo not drawn) | 52.7% (active) |
| Cc1cnc(NC(=O)CSc2nnc(C)s2)s1 | 58.3% (active) |
| COc1cccc(NC(=O)Nc2nnc(N3CCCCC3C)s2)c1 (stereo not drawn) | -3.47% |
| CCO[C@H]1OC(C(=O)NCc2ccccc2)=C[C@@H](c2coc3ccccc3c2=O)[C@@H]1CCCO | -1.21% |
| COc1ccccc1CNC(=O)Cn1cc2c(n1)CCCC2 | -20.9% |
| CCOC(=O)N1CCC(c2cc(=O)n(-c3ccccc3)[nH]2)CC1 | -1.65% |
| O=C(CCNC(=O)c1ccccc1Cl)NN=Cc1ccco1 | 4.92% |
| COc1cccc(C2=CC(=O)C[C@H](c3ccc(F)cc3)C2)c1OC | 0% |
| COC(=O)c1ccc(CN(c2ccccc2OC)S(=O)(=O)c2cccs2)o1 | 12.4% |
| O=C(NN1C(=O)C2C3C=CC(C4CC34)C2C1=O)c1ccc(Cl)cc1 (stereo not drawn) | 0.6% |
| CCN(CC(=O)Nc1c(F)cccc1F)C(=O)c1ccc(-c2ccccc2)cc1 | -6.8% |
| COc1ccc(C2C(C#N)=C(N)Oc3n[nH]c(C)c32)cc1CN1CCN(c2ccc(F)cc2)CC1 (stereo not drawn) | 5.55% |
| CCN(CC(=O)Nc1c(F)cccc1F)C(=O)c1ccc(S(=O)(=O)N2CCCCC2)cc1 | -0.6% |
| Cc1cc(C(=O)OCC(=O)Nc2ccccc2Cl)c(C)o1 | -2.15% |
| COc1ncnc2c1N=C1CC(C)(C)CC(N)=C1S2 | -11.6% |

| SMILES | inhibition |
| --- | --- |
| S=C(Nc1cccnc1)Nc1ccccn1 | 52.3% (active) |
| O=C(CN1CCOCC1)Nc1cccc([N+](=O)[O-])c1 | -3.87% |
| COC(=O)c1cc(NS(=O)(=O)c2ccc3c(c2)c(=O)n(C)c(=O)n3C)cc(C(=O)OC)c1 | -0.04% |
| COc1cc(OC)cc(C(=O)NCC(=O)N2CCCCCCC2)c1 | 2.18% |
| COC(=O)[C@@]12CCCN1[C@H](c1ccc(-c3ccc(F)cc3)c(OC)c1)[C@H]1C(=O)N(C)C(=O)[C@H]12 | 21.7% |
| COc1cccc(-c2cccc(NC(=O)C3CCN(C4CCC4)CC3)c2)c1 | 58.8% (active) |
| N#CC1(NC(=O)COc2ccc3oc4ccccc4c3c2)CCCCC1 | 17.8% |
| Cc1ccc(CN2CCN(Cc3ccc4ncccc4c3)CC2CCO)cc1 (stereo not drawn) | 7.01% |
| COc1ccccc1NC(=O)/C=C/C(N)=O | 17.5% |
| Cc1cc(N2CCCC2=O)cc(C)c1S(N)(=O)=O | 14.9% |
| Cc1nn(CC(=O)Nc2ccc(C#N)cc2)c(C)c1[N+](=O)[O-] | 56.9% (active) |
| CN(C(=O)COC(=O)Cn1cnc2c1c(=O)n(C)c(=O)n2C)C1(C#N)CCCCC1 | 0% |
| O=C(O)CC(Cc1ccccc1)C(=O)Nc1ccc([N+](=O)[O-])cc1 (stereo not drawn) | -9.76% |
| CCOC(=O)c1sc(NC(=O)CSc2nc(O)c(Cc3ccccc3)c(=O)[nH]2)nc1C | 2.73% |
| CCOC(=O)c1ccc(N2C(=O)CC(N3CCN(C(=O)c4ccccc4)CC3)C2=O)cc1 (stereo not drawn) | 2.59% |
| O=C(Nn1c(-c2ccccc2)nc2ccccc2c1=O)c1ccc([N+](=O)[O-])cc1 | 52% (active) |
| COc1cccc(NC(=O)N2C3CCCC2CC(NC(C)=O)C3)c1 (stereo not drawn) | 9.9% |
| CCCCOc1ccc(N(CC(=O)NC(C)C)C(=O)CCC(=O)Nc2ccccn2)cc1 | 23.1% |
| Cc1ccc(S(=O)(=O)N2CCN(C(=O)COC(=O)CNC(=O)c3ccc(C(C)(C)C)cc3)CC2)c(C)c1 | -0.38% |
| CNC1(c2nnnn2-c2c(C)cccc2C)CCOC(C)(C)C1 (stereo not drawn) | -0.18% |
| O=C(Nn1c(SCc2ccc([N+](=O)[O-])cc2)nc2ccccc2c1=O)c1ccc(F)cc1 | -2.25% |
| Cc1sc2ncnc(Sc3nc4ccccc4s3)c2c1C | 8.09% |
| Cc1cccc(OCCCC(=O)Nc2ccc(S(=O)(=O)N3CCCC3)cc2)c1 | 6.35% |
| CC(=O)NCC(=O)N(C)C(C(=O)Nc1ccc2c(c1)OCCO2)c1ccccc1 (stereo not drawn) | 14.2% |

| SMILES | inhibition |
| --- | --- |
| Cc1ccc(C)c(N2CCN(C(=O)CCc3nc4ccccc4[nH]3)CC2)c1 | 8.4% |
| Cc1cccc(N(CC(O)CN(C)C)S(=O)(=O)c2ccccc2)c1 (stereo not drawn) | 2.19% |
| Cc1nn(Cc2ccc(F)cc2)c(C)c1NC(=O)c1cccnc1Cl | 12.2% |
| Cc1nn(Cc2ccc(Cl)c(Cl)c2)c(C)c1NC(=O)c1cc(C2CC2)on1 | 55% (active) |
| Cc1cc(C(=O)OCC(=O)NCc2ccco2)c(C)n1-c1ccccc1 | 64.6% (active) |
| O=C(Nc1ccc(F)c(Cl)c1)C1CCN(S(=O)(=O)c2cccnc2)CC1 | 12.9% |
| CCOCCCN(C(=O)Cn1nnc(-c2ccc(OC)c(OC)c2)n1)C(CC)C(=O)NC1CCCC1 (stereo not drawn) | 4.18% |
| CCc1ccc(NC(=O)Cn2nc(C)c([N+](=O)[O-])c2C)cc1 | -5.52% |
| COc1nc(OC)nc(N(C)CCO)n1 | 12.5% |
| CC[C@@H]1CCCCc2ccccc2[C@@H](C(=O)C[C@H](O)CC(C)=O)OC1=O | -25.7% |
| CC1=C(C(N)=O)C(c2ccc(F)cc2)n2nc(CCCO)nc2N1 (stereo not drawn) | -3.48% |
| Cc1cc(C(=O)NNC(=S)NC(C)c2ccccc2)cs1 (stereo not drawn) | 6.13% |
| CCOC(=O)c1ccc(NC(=O)c2ccc(NC(=O)C3CCCO3)cc2)cc1 (stereo not drawn) | 6.76% |
| O=C(CN1C(=O)NC2(CCCCC2)C1=O)NCCc1c[nH]c2ccccc12 | 4.17% |
| O=C(O)CSCC(=O)Nc1ccc(C(F)(F)F)cc1 | 4.49% |
| O=C(CN1CCSCC1)N/N=C/c1ccc(F)cc1 | -0.98% |
| CSc1nc(-c2ccco2)nn1C(=O)CCc1ccccc1 | 54% (active) |
| Cc1ccc(CNC(=O)CCCNC(=O)c2ccc(Cl)cc2)n1C | -1.01% |
| NC(=O)c1ccsc1NC(=O)c1ccco1 | -45.2% |
| COc1cccc(N2C(=O)CC(N3CCN(S(=O)(=O)c4ccccc4)CC3)C2=O)c1 (stereo not drawn) | 12.7% |
| CCC/C(O)=C1\C(=O)CC(C)(C)CC1=Nc1ccccc1OC | 15.2% |
